GRK2 inh: blocks RNA aptamer binding to human GRK2; AID 488847; 330,000 tested, 0.59% active; bead flow cytometry, FAM-aptamer displacement from GRK2; inhibition of aptamer binding, % at 10 µM; P25098;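 active = inhibition of aptamer binding above 40%, roughly 3 SD of noise, on plates passing a quality check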;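 note: median bead fluorescence of bound FAM aptamer so fluorescent compounds give negative values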
MEKK2 WT-MEK5: raises or lowers MEK5 binding to wildtype human MEKK2 PB1 domain. bead flow cytometry, Alexa488-MEK5 binding to MEKK2 WT; actives lie on both sides. 290,000 tested, 1.1% active. AID 1531. binding response (% of control), % at 10 µM; in the data active = binding response below about 67% or above about 130%
MEKK2mut PB1 HTS: signal of MEK5 binding to mutant human MEKK2 PB1 domain. AID 1530. 290,000 tested, 0.35% active. bead flow cytometry, Alexa488-MEK5 binding to MEKK2 mutant. percent response, % at 10 µM; in the data active = percent response above about 24%, passing the limit was not always enough
MEKK3 PB1 HTS: MEKK3-MEK5 PB1 interaction, increase or decrease | bead-based flow cytometry, Alexa488-MEK5 binding to MEKK3; actives lie on both sides; 0 = blocked by unlabeled MEK5, 100 = vehicle | 290,000 tested, 1.4% active | binding response (% of control), % at 10 µM | Q99759;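 active = binding response more than 3 SD above or below the average of its plate-row segment, actives on both sides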;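 note: Alexa488 bead fluorescence after subtracting the streptavidin-only scavenger bead signal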
MEKK2wt confirm: raises or lowers MEK5 binding to wildtype human MEKK2, retest; bead flow cytometry, Alexa488-MEK5 binding to MEKK2 WT; actives lie on both sides; 5,900 tested, 2.4% active; binding response (% of control), % at 10 µM; shares compounds with MEKK3 PB1 HTS; in the data active = binding response below about 16% or above about 210%; inactive = in between
MEKK2mut confirm: signal of MEK5 binding to mutant human MEKK2, retest | shares compounds with MEKK3 PB1 HTS | bead flow cytometry, Alexa488-MEK5 binding to MEKK2 mutant | 5,900 tested, 2% active | AID 1893 | percent response, % at 10 µM; in the data active = percent response mostly above about 71%, no sharp cut-off; inactive = mostly below about 38%;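 note: higher means compound restores mutant binding toward wildtype level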
MEKK3-MEK5 inh: MEKK3-MEK5 PB1 inhibition, single concentration confirmation; shares compounds with MEKK3 PB1 HTS; binding response (% of control), % at 10 µM; 5,900 tested, 1.8% active; bead flow cytometry, Alexa488-MEK5 binding to MEKK3; active compounds read low;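 active = binding response below 72% of control, or above a set upper limit, though filed actives all read lower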;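 note: 100% = DMSO only wells and 0% = binding blocked by excess unlabeled MEK5; lower values mean stronger disruption of MEK5 binding to MEKK3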
Active calls of the source: *; nt = not tested or not shown; [ ] = another dose, or the depositor's remark. A selection: hits, their analogues and other compounds. The true share with any hit is near 2.5%.

SMILES	GRK2 inh	MEKK2 WT-MEK5	MEKK2mut PB1 HTS	MEKK3 PB1 HTS	MEKK2wt confirm	MEKK2mut confirm	MEKK3-MEK5 inh
COc1ccc(CC(=O)NNc2ncnc3c2cnn3-c2ccccc2)cc1	0	103	0	136*	89	-2	97
O=C(O)C1CC=CCC1C(=O)Nc1ccc(S(=O)(=O)N2CCCc3ccccc32)cc1 (stereo not drawn)	2	99	-2	99	nt	nt	nt
Cc1cc2[nH]ncc2cc1NC(N)=S	0	100	0	103	nt	nt	nt
Cc1ccc(-c2n[nH]c(=S)n2/N=C/c2ccc(C)o2)cc1	1	111	1	151*	105	1	105
CC[C@H](C)NC(=O)CCCCCn1c(=S)[nH]c2c([nH]c3ccc(OC)cc32)c1=O	1	118	5	138*	97	-3	102
O=C1Nc2ccccc2N(O)N1c1ccc(S(=O)(=O)Nc2ccccn2)cc1	0	101	-2	102	nt	nt	nt
O=C(N/N=C/c1cnc2ccccc2n1)c1cccc(F)c1	2	96	0	104	nt	nt	nt
Cc1ccccc1CN(C)CC(=O)Nc1c(C)cccc1C(C)C	3	71	-24	72*[inhibitor]	107	4	104
CCN(CC)S(=O)(=O)c1ccc(OC)c(NC(=O)C(C)Oc2ccc3c(C)cc(=O)oc3c2)c1 (stereo not drawn)	2	107	0	145*	103	3	105
CCCCCCCCCCOC(=O)Cn1c(COc2ccc(Cl)cc2)[n+](C)c2ccccc21	0	349*	101*	115	204	54	108
Cc1ccc(NC(=O)c2cc(S(=O)(=O)Nc3ccc(C)cc3)cs2)cc1	0	103	10	104	nt	nt	nt
CCCN(CC(=O)Nc1ccccc1C)C(=O)C1CCN(C(=O)Nc2ccccc2)CC1	0	nt	nt	nt	nt	nt	nt
Cc1nnc(NC(=O)CCS(=O)(=O)Cc2ccccc2)s1	0	109	13	104	nt	nt	nt
O=S(=O)(Nc1ccc(F)cc1)c1ccc(NC(=S)Nc2ccccc2)cc1	2	nt	nt	nt	nt	nt	nt
CCC1CCCCN1CCCNC(=O)Cn1ncc2c([nH]c3ccc(C)cc32)c1=O (stereo not drawn)	0	128	8	101	nt	nt	nt
COc1ccc(NC(=S)N(CCCN2CCC(C)CC2)Cc2cccs2)cc1Cl	0	130	13	101	nt	nt	nt
CN(C)CCCN(C(=O)CCOc1ccccc1)c1nc2ccc(F)cc2s1	nt	143*	7	108	126	10	105
Cc1cc(C)n2nc(-c3ccsc3-n3c(C)ccc3C)cc2n1	6	9.0*[inhibitor]	1	94	96	3	103
CN(C)CCCN(C(=O)c1ccc(S(=O)(=O)N(C)Cc2ccccc2)cc1)c1nc2c(F)cccc2s1	0	196*	40*	110	176	34	108
COc1cc2cc(CN(C(=O)Nc3ccccc3)C3CCCC3)c(=O)[nH]c2cc1OC	5	104	4	106	nt	nt	nt
Cn1c(=NC(=O)COc2ccccc2)sc2ccccc21	1	85	-3	74*[inhibitor]	98	2	99
c1ccc(CSc2ccc(-c3cccs3)nn2)cc1	1	106	1	129*	94	-1	92
Cn1c(NCC(O)c2ccccc2)nc2c1c(=O)n(Cc1ccc(Cl)cc1)c(=O)n2C (stereo not drawn)	0	89	-11	78*[inhibitor]	110	5	110
CNC(=S)N/N=C(\C)c1ccc(C(C)(C)C)cc1	1	110	22	101	nt	nt	nt
CCCc1cc(=O)oc2c3c(c(Cl)cc12)OCN(CCCO)C3	5	105	-4	101	nt	nt	nt
NC(=O)c1nn(-c2ccccc2)nc1NC(=O)Cn1nnc(-c2ccccc2)n1	0	104	-1	132*	92	-5	99
CC(=O)c1ccc(NC(=O)CSc2ccc(-c3ccc4c(c3)OCO4)nn2)cc1	0	103	0	130*	106	7	107
CCn1ncc(CN2CCCC(C(=O)Nc3cccc(-c4cc5ccccc5[nH]4)c3)C2)c1C (stereo not drawn)	0	161*	24*	108	168	36	113
CCOC(=O)c1ccc(NC(=O)COc2ccccc2CNCCc2ccccc2)cc1	0	206*	39	102	175	42	105
